# Data published in PubChem BioAssay (EPA / NIEHS).
# The source made the active and inactive calls. The calls were made as follows: active = hit-call score of the fitted dose curve at least 0.9, where 1 is the maximum; inactive = score below 0.9.
# Test: APR_HepG2_p53Act_72hr: Apredica 72-hour HepG2 Assay for p53 Activation (AID 2282923);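 also: average cellular p53 protein immunofluorescence intensity in HepG2 cells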
# Details: high-content imaging, actives raise or lower the signal
# In short: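 10-pt conc. 0.39–200 uM, duplicate, 0.5% DMSO; 72 hr exposure; 3.7% formaldehyde fix, 0.5% Triton perm; sheep anti-p53/Cy5 + Hoechst; ArrayScan 20x, 6 images/well; gain/loss fit vs DMSO.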
SMILES,outcome,AC50
CN1COCN(Cc2cnc(Cl)s2)C1=N[N+](=O)[O-],inactive,–
CSc1nc(NC(C)C)nc(NC(C)C)n1,inactive,–
COP(=O)(NC(C)=O)SC (stereo unspecified),inactive,–
CCOP(=S)(OCC)OC(Cl)C(Cl)(Cl)Cl (stereo unspecified),inactive,–
COc1cc(OC)nc(Sc2cccc(Cl)c2C(=O)O)n1,inactive,–
CC1=NNC(=O)N(/N=C/c2cccnc2)C1,inactive,–
CCC(=O)Nc1ccc(Cl)c(Cl)c1,inactive,–
COc1cccc(C(=O)NN(C(=O)c2cc(C)cc(C)c2)C(C)(C)C)c1C,inactive,–
CCCSP(=O)(OCC)Oc1ccc(Br)cc1Cl (stereo unspecified),inactive,–
COc1ccc(C(=CC(=O)N2CCOCC2)c2ccc(Cl)cc2)cc1OC,inactive,–
S=C1NCCN1,inactive,–
CC(C)[C@H](C(=O)O[C@H](C#N)c1cccc(Oc2ccccc2)c1)c1ccc(Cl)cc1,inactive,–
CCOP(=S)(OCC)Oc1ccc([N+](=O)[O-])cc1,inactive,–
Nc1nc(N)nc(NC2CC2)n1,inactive,–
FC(F)C(F)(F)OCC(Cn1cncn1)c1ccc(Cl)cc1Cl (stereo unspecified),–,116 µM (active)
CC1(C(=O)Nc2ccc(O)c(Cl)c2Cl)CCCCC1,inactive,–
CNC(=O)Oc1cccc2c1OC(C)(C)O2,inactive,–
CSC1=N[C@@](C)(c2ccccc2)C(=O)N1Nc1ccccc1,inactive,–
CC(C)=CC1C(C(=O)OCN2C(=O)C3=C(CCCC3)C2=O)C1(C)C (stereo unspecified),inactive,–
CC[C@H](C)[C@H]1O[C@]2(C=C[C@@H]1C)C[C@@H]1C[C@@H](C/C=C(\C)[C@@H](O[C@H]3C[C@H](OC)[C@@H](O[C@H]4C[C@H](OC)[C@@H](NC)[C@H](C)O4)[C@H](C)O3)[C@@H](C)/C=C/C=C3\CO[C@@H]4[C@H](O)C(C)=C[C@@H](C(=O)O1)[C@]34O)O2,inactive,–
N#CSCSC#N,inactive,–
COP(=O)(OC)C(O)C(Cl)(Cl)Cl (stereo unspecified),–,113 µM (active)
CCC(CC)Nc1c([N+](=O)[O-])cc(C)c(C)c1[N+](=O)[O-],inactive,–
CCCCOC(=O)c1ccccc1C(=O)O,inactive,–
CCCOc1nn(C(=O)NS(=O)(=O)c2ccccc2C(=O)OC)c(=O)n1C,inactive,–
C[N+]1(C)CCCCC1,inactive,–
CC(C)N(C(=O)SCC(Cl)=C(Cl)Cl)C(C)C,inactive,–
CCOP(=S)(OCC)Oc1ccc2c(C)c(Cl)c(=O)oc2c1,inactive,–
CCOC(=O)COc1cc(-c2nn(C)c(OC(F)F)c2Cl)c(F)cc1Cl,inactive,–
CCOP(=O)(OCC)Oc1cc(C)nc(C(C)C)n1,inactive,–

# Test: APR_HepG2_MitoMass_72hr: Apredica 72-hour HepG2 Assay for Mitochondrial Mass (AID 2282924);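 also: MitoTracker Red CMXRos stain intensity per cell imaged as mitochondrial mass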
# Details: high-content imaging, actives raise or lower the signal
# In short: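 HepG2 cells dosed 72 hr at 0.39–200 uM (0.5% DMSO), in duplicate. MitoTracker Red CMXRos 250 nM loaded 30 min before formaldehyde fixation; high-content fluorescence imaging, bidirectional fit versus DMSO.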
SMILES,outcome,AC50
CN1COCN(Cc2cnc(Cl)s2)C1=N[N+](=O)[O-],inactive,–
O=C(O)c1cc(Oc2ccc(C(F)(F)F)cc2Cl)ccc1[N+](=O)[O-],inactive,–
Nc1c(Cl)cc([N+](=O)[O-])cc1Cl,inactive,–
CSc1nc(NC(C)C)nc(NC(C)C)n1,inactive,–
COP(=O)(NC(C)=O)SC (stereo unspecified),inactive,–
CCOP(=S)(OCC)OC(Cl)C(Cl)(Cl)Cl (stereo unspecified),inactive,–
COc1cc(OC)nc(Sc2cccc(Cl)c2C(=O)O)n1,inactive,–
CC1=NNC(=O)N(/N=C/c2cccnc2)C1,inactive,–
CCC(=O)Nc1ccc(Cl)c(Cl)c1,inactive,–
COc1cccc(C(=O)NN(C(=O)c2cc(C)cc(C)c2)C(C)(C)C)c1C,inactive,–
CCCSP(=O)(OCC)Oc1ccc(Br)cc1Cl (stereo unspecified),inactive,–
COc1ccc(C(=CC(=O)N2CCOCC2)c2ccc(Cl)cc2)cc1OC,inactive,–
S=C1NCCN1,inactive,–
CC(C)[C@H](C(=O)O[C@H](C#N)c1cccc(Oc2ccccc2)c1)c1ccc(Cl)cc1,inactive,–
CCOP(=S)(OCC)Oc1ccc([N+](=O)[O-])cc1,inactive,–
Nc1nc(N)nc(NC2CC2)n1,inactive,–
CCCSP(=O)(OCC)SCCC,inactive,–
FC(F)C(F)(F)OCC(Cn1cncn1)c1ccc(Cl)cc1Cl (stereo unspecified),inactive,–

SMILES,outcome,AC50
CC1(C(=O)Nc2ccc(O)c(Cl)c2Cl)CCCCC1,inactive,–
CN(C)[C@@H]1C(=O)C(C(N)=O)=C(O)[C@@]2(O)C(=O)C3=C(O)c4c(O)cccc4[C@@](C)(O)[C@H]3[C@H](O)[C@@H]12,inactive,–
CNC(=O)Oc1cccc2c1OC(C)(C)O2,–,56.7 µM (active)
CSC1=N[C@@](C)(c2ccccc2)C(=O)N1Nc1ccccc1,inactive,–
CC(C)=CC1C(C(=O)OCN2C(=O)C3=C(CCCC3)C2=O)C1(C)C (stereo unspecified),inactive,–
CC[C@H](C)[C@H]1O[C@]2(C=C[C@@H]1C)C[C@@H]1C[C@@H](C/C=C(\C)[C@@H](O[C@H]3C[C@H](OC)[C@@H](O[C@H]4C[C@H](OC)[C@@H](NC)[C@H](C)O4)[C@H](C)O3)[C@@H](C)/C=C/C=C3\CO[C@@H]4[C@H](O)C(C)=C[C@@H](C(=O)O1)[C@]34O)O2,inactive,–
N#CSCSC#N,inactive,–
COP(=O)(OC)C(O)C(Cl)(Cl)Cl (stereo unspecified),inactive,–
Cc1ccn2nc(S(=O)(=O)Nc3c(F)cccc3F)nc2n1,inactive,–
CCC(CC)Nc1c([N+](=O)[O-])cc(C)c(C)c1[N+](=O)[O-],inactive,–
CCCCOC(=O)c1ccccc1C(=O)O,inactive,–
CCCOc1nn(C(=O)NS(=O)(=O)c2ccccc2C(=O)OC)c(=O)n1C,inactive,–
C[N+]1(C)CCCCC1,inactive,–
CC(C)N(C(=O)SCC(Cl)=C(Cl)Cl)C(C)C,inactive,–
CCOP(=S)(OCC)Oc1ccc2c(C)c(Cl)c(=O)oc2c1,inactive,–
CCc1cccc(CC)c1N(COC)C(=O)CCl,inactive,–
CCOC(=O)COc1cc(-c2nn(C)c(OC(F)F)c2Cl)c(F)cc1Cl,inactive,–
CCOP(=O)(OCC)Oc1cc(C)nc(C(C)C)n1,inactive,–
